According to ChEMBL document CHEMBL3988442, “University of Dundee, Small-Polar-MMV Screening Library” (2021):
For some assays here: Results with a measured potency or affinity are listed apart.

Assays:
Set-up in all cases: scale not given: direction of the effect not stated beside the values
[1] = target: Protein translocase subunit SecA (Escherichia coli (strain K12)) (UniProt P10408); assay: Assay to Identify E. coli SecA ATPase Inhibitors; assay type: functional; settings: 30 µM
[2] = target: T1, Ubiquitin-activating enzyme e1, putative (Leishmania donovani (strain BPK282A1)) (UniProt E9BSI1); assay: Leishmania donovani Ubiquitin Activating Enzyme (LdE1); assay type: functional; settings: 30 µM
T1 sequence (whole entry): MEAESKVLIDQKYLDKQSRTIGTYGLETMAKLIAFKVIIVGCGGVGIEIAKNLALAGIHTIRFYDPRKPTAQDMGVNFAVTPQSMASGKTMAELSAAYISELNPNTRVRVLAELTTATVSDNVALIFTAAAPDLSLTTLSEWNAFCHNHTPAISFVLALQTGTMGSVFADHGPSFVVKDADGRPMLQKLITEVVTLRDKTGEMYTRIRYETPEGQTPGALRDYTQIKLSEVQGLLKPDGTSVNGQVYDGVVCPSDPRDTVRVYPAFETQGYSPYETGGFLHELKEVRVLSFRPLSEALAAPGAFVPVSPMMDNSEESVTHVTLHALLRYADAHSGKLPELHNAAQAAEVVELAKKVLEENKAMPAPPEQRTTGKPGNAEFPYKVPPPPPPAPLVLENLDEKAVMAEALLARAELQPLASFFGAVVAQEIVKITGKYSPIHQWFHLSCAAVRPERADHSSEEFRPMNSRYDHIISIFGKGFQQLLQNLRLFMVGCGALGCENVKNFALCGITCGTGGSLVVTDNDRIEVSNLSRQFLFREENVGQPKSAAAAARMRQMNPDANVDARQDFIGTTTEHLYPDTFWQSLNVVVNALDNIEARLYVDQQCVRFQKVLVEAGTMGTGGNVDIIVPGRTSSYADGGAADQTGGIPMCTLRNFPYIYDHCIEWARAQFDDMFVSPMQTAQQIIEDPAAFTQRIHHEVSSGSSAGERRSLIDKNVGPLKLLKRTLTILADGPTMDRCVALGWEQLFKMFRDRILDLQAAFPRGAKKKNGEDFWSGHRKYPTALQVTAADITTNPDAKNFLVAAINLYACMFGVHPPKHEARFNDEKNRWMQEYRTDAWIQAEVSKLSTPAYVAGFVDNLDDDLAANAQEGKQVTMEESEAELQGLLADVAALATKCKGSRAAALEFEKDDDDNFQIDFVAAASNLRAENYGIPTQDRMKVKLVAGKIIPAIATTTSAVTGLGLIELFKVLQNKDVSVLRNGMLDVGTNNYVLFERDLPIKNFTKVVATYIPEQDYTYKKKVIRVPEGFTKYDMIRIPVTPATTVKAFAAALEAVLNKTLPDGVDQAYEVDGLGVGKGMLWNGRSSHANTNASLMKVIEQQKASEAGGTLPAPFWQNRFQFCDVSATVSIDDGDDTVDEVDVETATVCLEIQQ

[3] = target: AMP-activated protein kinase, AMPK (Homo sapiens) (UniProt P54646+O43741+P54619+Q9UGJ0+Q9Y478+Q13131+Q9UGI9); assay: AMP-dependent Kinase enzyme assay. An in vitro enzyme assay that detects ADP turnover that is directly proportional to AMPK activity. This uses naive AMPK that is activated during the assay with MK-8722; assay type: functional; settings: 30 µM
[4] = target: Sialic acid-binding Ig-like lectin 9 (Homo sapiens) (UniProt Q9Y336); assay: Hs-Siglec9 ALPHAscreen SOP 20170721; settings: 10 µM
Trypanosoma cruzi = assay: Trypanosoma cruzi phosphomannomutase and mannose-1-phosphate guanylyltransferase assay; assay type: functional; settings: 10 µM
[5] = target: T2, Arginase-2, mitochondrial (Homo sapiens) (UniProt P78540); assay: in vitro enzyme assay to detect the production of urea directly proportional to the activity of Arginase II; assay type: functional; settings: 33.3 µM; note: in the data most compounds retested in dose-response had high values
T2 sequence (whole entry): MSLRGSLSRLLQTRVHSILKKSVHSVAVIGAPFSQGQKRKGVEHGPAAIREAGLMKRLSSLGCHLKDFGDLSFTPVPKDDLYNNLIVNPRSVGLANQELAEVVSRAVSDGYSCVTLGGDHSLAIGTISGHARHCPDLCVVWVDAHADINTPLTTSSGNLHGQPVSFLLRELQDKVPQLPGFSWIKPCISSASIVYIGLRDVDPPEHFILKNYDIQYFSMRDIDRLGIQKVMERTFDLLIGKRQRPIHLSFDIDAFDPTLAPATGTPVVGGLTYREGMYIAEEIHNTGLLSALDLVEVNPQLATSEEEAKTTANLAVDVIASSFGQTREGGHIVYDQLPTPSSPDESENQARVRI

[6] = target: T3, Proteasome subunit beta (Trypanosoma cruzi) (UniProt O96673); assay: Trypanosoma cruzi proteasome chymotrypsin-like activity (TcProtChymo) assay.; note: in the data most compounds retested in dose-response had high values; assay type: functional; settings: 9.37 µM
T3 sequence (whole entry): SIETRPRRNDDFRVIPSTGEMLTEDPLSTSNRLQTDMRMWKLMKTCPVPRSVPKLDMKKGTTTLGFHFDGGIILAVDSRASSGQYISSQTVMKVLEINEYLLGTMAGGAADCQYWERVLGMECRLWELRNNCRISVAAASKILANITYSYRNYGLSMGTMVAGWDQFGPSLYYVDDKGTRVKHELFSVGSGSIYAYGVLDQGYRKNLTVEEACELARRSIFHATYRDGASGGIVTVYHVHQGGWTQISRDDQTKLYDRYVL

Homo sapiens = species: Homo sapiens; assay: To identify inhibition of the IFN signalling (Jak-Stat) pathway via expression of an eGFP reporter gene under the control of an IFN-stimulated response element (ISRE) containing MxA promoter.; assay type: functional; settings: 30 µM
[7] = target: T4, Tyrosyl-tRNA synthetase, putative (Trypanosoma cruzi (strain CL Brener)) (UniProt Q4DSP6); assay: Trypanosoma cruzi tyrosyl tRNA synthetase (TcYRS) _High Tyrosine SOP; assay type: functional; settings: 30 µM; note: in the data most compounds retested in dose-response had high values
T4 sequence (whole entry): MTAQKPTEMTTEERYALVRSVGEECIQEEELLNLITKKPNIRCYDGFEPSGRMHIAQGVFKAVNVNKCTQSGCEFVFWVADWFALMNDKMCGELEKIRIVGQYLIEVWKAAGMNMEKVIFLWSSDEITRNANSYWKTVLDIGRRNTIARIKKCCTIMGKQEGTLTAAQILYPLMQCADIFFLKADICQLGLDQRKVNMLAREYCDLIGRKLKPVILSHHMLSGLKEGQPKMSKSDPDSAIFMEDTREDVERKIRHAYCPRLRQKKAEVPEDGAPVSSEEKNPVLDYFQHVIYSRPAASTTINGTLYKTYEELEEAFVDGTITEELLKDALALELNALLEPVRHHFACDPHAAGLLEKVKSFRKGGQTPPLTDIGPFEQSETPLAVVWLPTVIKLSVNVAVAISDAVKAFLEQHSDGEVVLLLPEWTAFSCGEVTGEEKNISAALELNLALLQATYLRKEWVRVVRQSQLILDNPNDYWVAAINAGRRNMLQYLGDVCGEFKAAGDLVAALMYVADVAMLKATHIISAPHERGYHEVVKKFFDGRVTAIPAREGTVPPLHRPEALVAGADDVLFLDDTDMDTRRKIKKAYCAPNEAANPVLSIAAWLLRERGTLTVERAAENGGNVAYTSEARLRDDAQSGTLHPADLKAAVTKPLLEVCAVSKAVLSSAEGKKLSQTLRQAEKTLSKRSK

[8] = target: T4, Tyrosyl-tRNA synthetase, putative (Trypanosoma cruzi (strain CL Brener)); assay: Trypanosoma cruzi tyrosyl tRNA synthetase (TcYRS) SOP; assay type: functional; settings: 30 µM
[9] = target: Chromo domain-containing protein 1 (Saccharomyces cerevisiae (strain ATCC 204508 / S288c) (Baker's yeast)) (UniProt P32657); assay: ScCHD-1 Enzyme Inhibition Assay; assay type: functional; settings: 30 µM; note: in the data most compounds retested in dose-response had high values
Sequence of Chromo domain-containing protein 1 (Saccharomyces cerevisiae (strain ATCC 204508 / S288c) (Baker's yeast)) (P32657 whole entry, the tested form may be a part): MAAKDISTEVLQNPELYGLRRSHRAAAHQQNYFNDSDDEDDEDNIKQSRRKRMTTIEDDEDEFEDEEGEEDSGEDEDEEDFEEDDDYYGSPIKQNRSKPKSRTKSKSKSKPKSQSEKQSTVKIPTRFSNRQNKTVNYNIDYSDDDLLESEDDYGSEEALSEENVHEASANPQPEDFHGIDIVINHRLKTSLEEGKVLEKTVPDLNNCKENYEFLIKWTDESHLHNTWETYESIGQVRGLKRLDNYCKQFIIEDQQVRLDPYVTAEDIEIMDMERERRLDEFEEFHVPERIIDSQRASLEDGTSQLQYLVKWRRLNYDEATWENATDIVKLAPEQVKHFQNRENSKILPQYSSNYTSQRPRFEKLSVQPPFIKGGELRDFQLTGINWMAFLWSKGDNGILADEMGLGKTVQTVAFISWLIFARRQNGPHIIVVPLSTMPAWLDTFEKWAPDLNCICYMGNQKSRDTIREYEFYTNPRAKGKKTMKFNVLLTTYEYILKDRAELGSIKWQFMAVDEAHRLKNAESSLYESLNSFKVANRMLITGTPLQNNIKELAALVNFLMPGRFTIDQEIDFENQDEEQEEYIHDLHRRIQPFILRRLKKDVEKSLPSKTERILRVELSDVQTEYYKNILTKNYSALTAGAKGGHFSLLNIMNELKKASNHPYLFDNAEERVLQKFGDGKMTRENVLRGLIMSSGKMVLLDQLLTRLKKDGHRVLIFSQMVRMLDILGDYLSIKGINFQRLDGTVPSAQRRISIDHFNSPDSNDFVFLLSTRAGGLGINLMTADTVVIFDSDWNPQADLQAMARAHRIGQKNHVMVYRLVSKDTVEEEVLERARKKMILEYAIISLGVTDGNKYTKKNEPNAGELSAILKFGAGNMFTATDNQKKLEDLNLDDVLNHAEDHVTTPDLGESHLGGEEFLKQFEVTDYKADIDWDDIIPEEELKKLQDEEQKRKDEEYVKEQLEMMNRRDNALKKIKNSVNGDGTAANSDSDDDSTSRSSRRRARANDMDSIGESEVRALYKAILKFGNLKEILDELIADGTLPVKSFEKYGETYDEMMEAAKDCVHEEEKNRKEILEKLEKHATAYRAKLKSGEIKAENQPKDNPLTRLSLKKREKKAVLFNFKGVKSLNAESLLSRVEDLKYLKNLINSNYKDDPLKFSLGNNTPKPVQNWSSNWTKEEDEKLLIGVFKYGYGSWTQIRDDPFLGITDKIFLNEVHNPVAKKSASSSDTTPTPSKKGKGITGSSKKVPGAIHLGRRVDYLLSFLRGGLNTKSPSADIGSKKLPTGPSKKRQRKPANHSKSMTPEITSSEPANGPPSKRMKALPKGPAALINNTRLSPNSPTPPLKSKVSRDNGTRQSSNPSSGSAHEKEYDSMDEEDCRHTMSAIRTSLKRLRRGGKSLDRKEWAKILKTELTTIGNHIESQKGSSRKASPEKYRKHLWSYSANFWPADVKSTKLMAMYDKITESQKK

Sequence of Protein translocase subunit SecA (Escherichia coli (strain K12)) (P10408 whole entry): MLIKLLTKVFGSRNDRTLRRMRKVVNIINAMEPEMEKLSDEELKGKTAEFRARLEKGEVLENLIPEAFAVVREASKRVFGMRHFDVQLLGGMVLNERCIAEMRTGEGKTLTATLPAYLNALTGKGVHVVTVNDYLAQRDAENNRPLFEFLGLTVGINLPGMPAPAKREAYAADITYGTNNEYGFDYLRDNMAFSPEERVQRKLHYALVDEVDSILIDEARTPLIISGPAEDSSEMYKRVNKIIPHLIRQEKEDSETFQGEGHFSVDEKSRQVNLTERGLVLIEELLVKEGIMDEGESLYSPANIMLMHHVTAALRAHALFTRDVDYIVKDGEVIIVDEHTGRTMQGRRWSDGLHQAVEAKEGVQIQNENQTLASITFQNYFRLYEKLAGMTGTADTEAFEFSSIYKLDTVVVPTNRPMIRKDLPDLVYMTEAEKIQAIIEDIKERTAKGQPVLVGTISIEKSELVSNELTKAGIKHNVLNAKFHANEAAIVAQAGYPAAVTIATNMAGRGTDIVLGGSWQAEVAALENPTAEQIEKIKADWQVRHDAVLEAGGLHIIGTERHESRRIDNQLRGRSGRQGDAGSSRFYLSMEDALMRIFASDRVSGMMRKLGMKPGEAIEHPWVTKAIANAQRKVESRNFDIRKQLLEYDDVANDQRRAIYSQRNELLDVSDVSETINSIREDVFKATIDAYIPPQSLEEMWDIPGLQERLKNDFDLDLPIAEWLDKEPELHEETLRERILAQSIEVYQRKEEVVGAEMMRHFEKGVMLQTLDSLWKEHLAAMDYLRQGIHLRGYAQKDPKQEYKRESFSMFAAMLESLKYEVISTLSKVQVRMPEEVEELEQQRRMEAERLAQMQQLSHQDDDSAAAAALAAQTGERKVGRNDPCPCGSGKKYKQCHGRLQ
Sequence of Sialic acid-binding Ig-like lectin 9 (Homo sapiens) (Q9Y336 whole entry): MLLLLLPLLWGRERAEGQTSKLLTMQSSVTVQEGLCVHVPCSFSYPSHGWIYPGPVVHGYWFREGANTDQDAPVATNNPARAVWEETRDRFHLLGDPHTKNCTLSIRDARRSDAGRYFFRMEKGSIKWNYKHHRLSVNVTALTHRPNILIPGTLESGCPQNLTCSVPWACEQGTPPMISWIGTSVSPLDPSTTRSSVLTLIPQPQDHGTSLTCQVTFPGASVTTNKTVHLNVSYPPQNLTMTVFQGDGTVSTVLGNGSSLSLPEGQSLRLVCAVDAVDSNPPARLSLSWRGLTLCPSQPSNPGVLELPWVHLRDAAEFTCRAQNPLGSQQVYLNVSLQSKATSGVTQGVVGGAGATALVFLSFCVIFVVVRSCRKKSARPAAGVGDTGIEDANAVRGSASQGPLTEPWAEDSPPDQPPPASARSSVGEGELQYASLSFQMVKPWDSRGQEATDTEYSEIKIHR

| Structure (SMILES) | Percent Effect [1] [%] | Percent Effect [2] [%] | Percent Effect [3] [%] | Percent Effect [4] [%] | Percent Effect (Trypanosoma cruzi) [%] | Percent Effect [5] [%] | Percent Effect [6] [%] | Percent Effect (Homo sapiens) [%] | Percent Effect [7] [%] | Percent Effect [8] [%] | Percent Effect [9] [%] |
| --- | --- | --- | --- | --- | --- | --- | --- | --- | --- | --- | --- |
| COc1ccccc1CNC(=O)C1=NN(c2ccc(C)cc2)C(=O)CN1 | -2.03 | 13.5 | -0.556 | 34.6 | -3.62 | -0.248 | 15.2 | 98.2 | -6.45 | -3.7 | -2.26 |
| O=C(c1ccncc1)N1CCC(O)(Cn2ccc3ccncc32)CC1 | -2.15 | 6.76 | 7.19 | -2.13 | -3.75 | 0.232 | 17.9 | -0.964 | 4.3 | 9.09 | -10.5 |
| Cc1ccc(CN2CCc3ncc(CNS(C)(=O)=O)n3CC2)o1 | -0.0355 | 8.22 | -1.38 | 6.78 | -5.56 | -1.6 | 15.3 | 16.8 | 7.29 | 16.1 | -0.506 |
| CCc1ncncc1C(=O)N1CCOC(c2nc(C)n[nH]2)C1 (configuration not stated) | -9.48 | -1.27 | 7.38 | 5.45 | -2.56 | 2.8 | 5.32 | 1.37 | 1.04 | 10.1 | 1.96 |
| COc1cc2cc(C(=O)O)n(C)c2c(OC)c1OC | 2.1 | -9.33 | 13.7 | 8.78 | -4.71 | -5.46 | 13.9 | 1.84 | -3.17 | -5.13 | -10 |
| Cc1noc(C2CCCN(C(=O)c3ccc(Br)o3)C2)n1 (configuration not stated) | -6.46 | 13 | -5.37 | -19.7 | 7.54 | -4.84 | 13.8 | 1.55 | 3.81 | 21.2 | -17.1 |
| Cc1nc(C2CCN(C(=O)c3cccnc3)CC2)c2sccn12 | -1.59 | 1.35 | 6.93 | 4.07 | 3.36 | 3.48 | 7.8 | -15.3 | 2.15 | 6.49 | -6.97 |
| Cc1noc(Cl)c1CCC(=O)N1CCC(CC(N)=O)CC1 | -6.39 | 18.4 | -6.93 | 6.68 | 6.63 | -3.96 | 13.6 | 10.4 | 4.43 | 18.5 | -7.5 |
| Cc1ccc(CNS(=O)(=O)CC2=NC(=O)n3cccc3C2=O)cc1 | 0.952 | -9.33 | 7.77 | 4.14 | -1.77 | -4.4 | 7.21 | -19.8 | -2.12 | 0 | 2.54 |
| CC(C)CN1CCC(c2nc3c([nH]2)CC(C)(C)CNC3=O)C1 (configuration not stated) | 3.37 | 8.11 | -3.98 | 5.96 | 3.67 | 16.2 | 10.5 | 19.8 | 5.82 | 19.5 | -2.21 |
| O=C(c1cnco1)N1CCCC(Cc2cccc3ncccc23)C1 (configuration not stated) | -1.91 | -4.05 | 15.2 | -0.964 | 7.51 | 0.696 | 8.42 | 17.8 | 1.07 | 9.09 | -18.8 |
| O=C(NCC1CC1)[C@H]1C[C@H]2OCC[C@H]2N(CCc2ccccc2)C1 | -3.05 | 2.7 | 0.431 | -3.87 | -5.96 | -1.59 | 16.4 | 0.915 | 2.16 | 5.13 | -1.91 |
| Cc1cc(C)c2cc(CNCC3CCCO3)c3nn(C)c(=O)n3c2c1 (configuration not stated) | -1.56 | 9.46 | 5.25 | 0.0533 | 2.17 | -1.62 | 7.96 | 27 | 2.15 | 9.09 | -28.2 |
| NC(=O)c1ccc(S(=O)(=O)NC2CCN(Cc3ccccc3)C2=O)cc1 (configuration not stated) | -3.79 | 17.7 | 9.8 | 5.49 | 0.472 | -3.42 | 0.901 | 2.7 | 5.42 | 11.4 | -6.86 |
| COc1cc(CC(O)CO)c(OC)c2c1OCO2 (configuration not stated) | -6.55 | 14.7 | -12.3 | 4.03 | 6.29 | -12.5 | 9.8 | 5.7 | 8.47 | 15.4 | -21.2 |
| Cc1cc(-c2cnn(CCNC(=O)C3CCCO3)c2C2CC2)on1 (configuration not stated) | -5.64 | 4.05 | 12 | 8.12 | 5.34 | 0.232 | 3.59 | 0.87 | 2.15 | 11.7 | 0.889 |
| CC[C@@H]1N(CC2CC2)CCC[C@]12CCC(=O)N2CCOC | -3.03 | 8 | 5.19 | 4.35 | 0.772 | -53.9 | 5.47 | -8.94 | 5.21 | 0 | -4.58 |
| COc1cc(C)sc1C(=O)N1CC(c2cccnc2)C1 | -4.73 | 2.7 | 4.4 | -2.39 | -3.86 | -1.91 | 9.65 | -1.77 | 1.59 | 9.76 | -1.11 |
| CN(C)S(=O)(=O)N1C[C@H](Oc2cccnc2)[C@H]2OCCC[C@H]21 | -5.31 | 5.2 | 74 | -1.91 | -0.69 | -4.52 | 3.65 | 10.9 | 0 | -1.28 | -8.75 |
| Cn1c(Cn2cccn2)nnc1C1CCN(Cc2cccnc2N)CC1 | -8.22 | 1.39 | -1.91 | -4.65 | -3.4 | 0.883 | 3.86 | 12.7 | -1.05 | 0 | 0.423 |
| COCC1CN(Cc2ccncc2)Cc2nnn(CC3CC3)c21 (configuration not stated) | -1.08 | 0 | 2.57 | 2.54 | 0.688 | -1.38 | 1.33 | -3.55 | 0 | -1.24 | 3.24 |
| Cc1nccn1C1CCCN(C(=O)c2ccc3c(c2)nnn3C)C1 (configuration not stated) | -3.52 | 10.5 | -2.69 | 0.191 | -4.95 | 5.75 | 9.9 | 3.52 | 4.43 | 6.17 | -4.12 |
